The campaign covered roughly 360,000 compounds. About 1,700 (0.47%) were called active. No stated cut-off is given here; in the data, active means activation above about 15%; inactive means the rest. The sample as a whole holds a higher share of actives than the screen did.

The nature of the test: counter-screen for M1 agonists: effect in parental CHO-K1 cells (AID 602248).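 Further: untransfected CHO-K1 host cells lacking M1 receptor as counterscreen.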 The following applies: Fluo-8 calcium fluorescence, at 3 µM, active compounds read high, scaled to maximal ATP response, vehicle zero.
In the case of `Cc1c(C(=O)NCc2ccc(C#N)cc2)sc(=O)n1Cc1ccc(C(=O)N(C)C)cc1`, the activation was -0.19% (inactive).
As for `Fc1ccccc1COc1ccccc1CNCc1ccncc1`, the figure is 4.4% (inactive).
For `CC(=O)NC(=S)Nc1ccc(NC(=S)NC(=O)c2ccc([N+](=O)[O-])cc2)cc1` the value was 24.5% (active).
Regarding `CN(C(=O)CN(CCO)CC(=O)N(C)C(C)(C)Cc1ccccc1)C(C)(C)Cc1ccccc1`, the activation is 30.2% (active).
As for `COc1cc(C(=O)OCc2cc(=O)n3ccsc3n2)ccc1OC(C)C`, the activation is 1.63% (inactive).
Turning to `O=C1Nc2ccccc2NC(c2ccc3c(c2)OCO3)=C1N(Cc1ccc(F)cc1)C(=O)c1ccco1`, the activation was 1.41% (inactive).
For `Fc1ccccc1CNC(=S)Nc1ccc(Cl)cc1` the value was 11.3% (inactive); for `CCC(CC)C(=O)Nc1c2c(nn1-c1ccc(C)cc1)CS(=O)(=O)C2`, -0.47% (inactive); for `O=C(CSc1ccc(Cl)cc1)NC1CC1`, -0.25% (inactive).
For `CCNC(=O)C1(C)CCN(C(=O)c2ccccc2)C1` (stereo unspecified) the value was -0.33% (inactive).
As for `CCOc1ccc(NS(=O)(=O)c2ccc(C(=O)NC3CCN(Cc4ccccc4)CC3)cc2)cc1`, the figure is 15.3% (active); as for `CCN(CC)CCCC(C)n1c2nc(=O)[nH]c(=O)c-2nc2cc(Cl)ccc21` (stereo unspecified), 150% (active); as for `CC(=O)Nc1ccc(S(=O)(=O)Oc2ccc(/C=N/N=C3/NC(=O)C(CC(=O)O)S3)cc2)cc1` (stereo unspecified), 0.03% (inactive).
Take `Cn1c(SCC(=O)N2CCOCC2)nnc1-c1ccc2ncccc2c1`: the activation was 0.63% (inactive).
As for `N#C/C(=C\c1ccc(N2CCOCC2)o1)C(=O)N1CCOCC1`, the figure is 4.52% (inactive); as for `COc1c(N2CCN(C(=S)Nc3ccccc3F)C(C)C2)c(F)cc2c(=O)c(C(=O)O)cn(C3CC3)c12` (stereo unspecified), 0.37% (inactive); as for `CC(=O)c1c(C)[nH]c(C(=O)COC(=O)c2cccc(S(=O)(=O)N(C)c3ccccc3)c2)c1C`, 17.5% (active).
For the compound `Cc1ccc(Cc2cncc(O)c2)cc1S(=O)(=O)O`, the activation was 0.27% (inactive).
As for `Cc1onc(-c2ccccc2)c1C(=O)N1CCN(S(=O)(=O)c2ccccc2C(F)(F)F)CC1`, the figure is 0.62% (inactive); as for `CC1CCc2[nH]c3ccc(C(=O)N(C)CC(=O)Nc4cccc(F)c4)cc3c2C1` (stereo unspecified), 2.26% (inactive).
As for `NC(=O)C1=C[C@@H](c2csc3ccccc23)C[C@@H](OCc2ccc(CO)cc2)O1`, the figure is 5.09% (inactive); as for `CCc1ccccc1NC(=O)CN(C)S(=O)(=O)c1ccc2c(c1)c(=O)n(C)c(=O)n2C`, 1.14% (inactive); as for `Cc1ccc(CN(Cc2cccnc2)C(=S)Nc2cccc(Cl)c2C)cc1`, 0.06% (inactive).
For `COc1ccc(CC(=O)NC(C)c2ccc(Cl)c(Cl)c2)cc1S(=O)(=O)N1CCOCC1` (stereo unspecified) the value was 2.98% (inactive); for `Cc1ccc(NC(=O)COC(=O)CCc2nc3ccccc3n2-c2ccccc2)c(C)c1`, -0.22% (inactive); for `Cc1ccc(C(=O)N/C(=C/c2ccco2)C(=O)NCCc2c[nH]c3ccccc23)cc1C`, 1.71% (inactive).
Regarding `CCCc1c(C(=O)N/N=C(\C)CCc2ccc(OC)cc2)nnn1-c1nonc1N`, the activation was 0.32% (inactive).
As for `Cc1nn(CC2CC2)c(=O)n1N(C)c1ncc(C(F)(F)F)cc1Cl`, the figure is 1.05% (inactive); as for `O=C(NNC(=O)c1csc(-c2cccnc2)n1)Nc1ccc(Cl)cc1`, 0.53% (inactive).
For the compound `O=C(NCc1cccs1)C(=O)NCC1OCCCN1S(=O)(=O)c1ccc(F)cc1` (stereo unspecified), the activation was -0.04% (inactive).
Consider `CCOc1ccc(OCC)c(NC(=O)C2CCN(S(=O)(=O)c3c(C)noc3C)CC2)c1`, for which the activation is -0.25% (inactive).
For `O=C(CC(NC(=O)c1ccccc1)c1ccccc1)Nc1ccc(F)c(F)c1` (stereo unspecified) the value was 8.06% (inactive); for `COc1cc(OC)cc(C(=O)OCC(=O)Nc2sccc2C(N)=O)c1`, 9.07% (inactive).
For `COc1cc(OC)c(C(=S)N2CCCC2)cc1OC` the value was -0.12% (inactive); for `Cc1nc(N)c(Br)c(C)c1Br`, -0.78% (inactive); for `CSc1c(SCc2ccccc2)cnn(Cc2ccccc2)c1=O`, 18.2% (active).
For `OCC1(Cc2ccccc2C(F)(F)F)CCN(Cc2ccncc2)CC1` the value was 1.74% (inactive).
On to `CSc1ncccc1C(=O)Nc1nc2ccc(F)cc2s1`, for which the activation was 3.35% (inactive).
As for `COc1ccc(Cl)cc1NC(=O)CN(C)Cc1ccc(OC)c(OC)c1`, the figure is 6.25% (inactive).
For `CCOC(=O)N1C(=O)C[C@](Sc2ccc(C)cc2)(C(=O)OC)[C@H]1c1ccccc1` the value was 1.19% (inactive).
As for `O=C(CCCN=C1NS(=O)(=O)c2ccccc21)OCC(=O)c1ccc(F)c(F)c1`, the figure is 16.5% (active).
Turning to `CCCOc1ccc(N2CC(C(=O)Nc3ccccn3)CC2=O)cc1` (stereo unspecified), the activation was -0.06% (inactive).
For `CCSC1=NCCN1S(=O)(=O)c1ccc(F)cc1` the value was 0.73% (inactive); for `COC(=O)c1cc(C(=O)OCC(=O)Nc2cc(C)on2)cc([N+](=O)[O-])c1`, 0.23% (inactive).
For `CC1C(=O)C(C)C(c2ccc(O)cc2)NC1c1ccc(O)cc1` (stereo unspecified) the value was 4.02% (inactive); for `Cc1onc(-c2ccccc2)c1C(=O)NNC(=S)NC(=O)c1ccc(F)cc1`, 28.7% (active).
For `CCn1nnnc1SCC(=O)Nc1ccc(N(C)C)cc1` the value was 0.31% (inactive); for `COc1cc(C(=O)NCc2ccc3c(c2)cc(C)n3C)cc(OC)c1OC`, -0.48% (inactive); for `COc1ccc(NC(=O)c2sc(N3CCOCC3)nc2-c2ccccc2)c(OC)c1`, 1.26% (inactive).
With `COc1ccc2c(c1)CCC/C2=N\OC(=O)c1ccccc1F`, the activation was 1.78% (inactive).
In the case of `CCOC(=O)CC1=CC(=O)Nc2ccccc2N1`, the activation was 0.86% (inactive).
As for `Cc1ccc(S(=O)(=O)n2cccc2CO)cc1`, the figure is -0.4% (inactive); as for `N#CC1(Nc2ccc(-c3ccc(Cl)cc3)cc2)CCCC1`, 0.41% (inactive).
As for `CCCCc1ccc(S(N)(=O)=O)cc1`, the figure is 1.03% (inactive); as for `Cc1ccccc1NC(=S)NC(=O)Cc1ccc(Cl)cc1`, 21.2% (active).
For `COc1ccccc1CNc1nc(Nc2ccccc2Cl)c2sccc2n1` the value was 7.11% (inactive).
`O=C(Cc1ccc(Cl)cc1)NC(=S)Nc1ccccc1O`: the activation is 29.2% (active).
On to `COc1ccc(C(=O)OCC(=O)Nc2cccc(C(C)=O)c2)cc1OC`, for which the activation was 2.14% (inactive).
For `C=CCSc1nsc(NC(=O)Nc2cccc(C(C)=O)c2)n1` the value was 15.8% (active).
For `COc1cc(NC(=O)COC(=O)CSc2ccc3ccccc3c2)c(C)cc1[N+](=O)[O-]` the value was 5.21% (inactive).
As for `Cc1cccc(NC(=O)N2CCCCCC2)c1C`, the figure is 0.19% (inactive).
Turning to `N#CC1(Nc2ccc3c4c(cccc24)CC3)CCCCC1`, the activation is 41% (active).
As for `Cc1ccc(C(=O)N2CCC(n3nccc3NC(=O)Nc3cccc(F)c3)CC2)cn1`, the figure is 1.73% (inactive).
As for `CC(=O)NC(=S)NNC(=O)c1ccc(Br)cc1`, the figure is -0.94% (inactive); as for `O=C(NNC(=S)NCc1ccccc1)c1ccc(OC(F)F)cc1`, 15.8% (active).
On to `Cc1cccc(C2c3[nH]c4ccccc4c3CCN2C(=O)c2cc(-c3cccn3C)n[nH]2)n1` (stereo unspecified), for which the activation is 0.16% (inactive).
As for `Clc1ccc(CSc2nnc([C@@H]3CCCN3)o2)cc1`, the activation is 0.78% (inactive).
For `O=C(CCN1C(=O)COc2ccccc21)NCCCN1CCN(c2ccc(F)cc2)CC1` the value was 0.21% (inactive).
As for `CCCOCC(O)CC(CC)C(=O)NNC(=S)Nc1ccccc1` (stereo unspecified), the figure is 0.03% (inactive); as for `COc1ccc(NC(=O)Nc2ccc3nsnc3c2)cc1`, 19.9% (active); as for `CC1CCCCC12NC(=O)N(CC(=O)OCc1c(F)cccc1Cl)C2=O` (stereo unspecified), 21.8% (active).
As for `Cc1ccc(NC(=O)CC2S/C(=N/N=C3\CCCc4ccccc43)NC2=O)cc1` (stereo unspecified), the figure is 12.4% (inactive); as for `CC(=O)c1cccc(NC(=O)[C@@H](NC(N)=O)C(C)C)c1`, -0.09% (inactive).
In the case of `CN(CCO)C(=O)c1nc[nH]c1C(=O)N(C)Cc1ccccc1`, the activation was 0.53% (inactive).
For `COc1ccc(-c2[nH]ncc2CN(C)Cc2c(C)n[nH]c2C)c(OC)c1` the value was 1.07% (inactive); for `COc1ccc(CNC(=O)COC(=O)c2ccc(C)c(S(=O)(=O)N3CCOCC3)c2)cc1OC`, 3.58% (inactive); for `CC(=O)Oc1ccc(Cn2c(C)c(C(=O)NCc3ccc(C#N)cc3)sc2=O)cc1`, 31.7% (active).
For `CN(c1ccccc1)S(=O)(=O)c1ccc(NC(=O)COc2ccccc2)cc1` the value was 7.3% (inactive); for `O=C(COc1ccc(F)cc1Br)NCC1COc2ccccc2O1` (stereo unspecified), 0.07% (inactive); for `c1ccc2c(c1)nnn2-c1ccncc1`, 0.33% (inactive).
As for `Cc1nc(Cl)c(C#N)c2c1CCCC2`, the figure is 0.61% (inactive); as for `Cc1cc(OCC(=O)Nc2c(C)n(C)n(-c3ccccc3)c2=O)ccc1[N+](=O)[O-]`, 0.08% (inactive).
Consider `COc1cc(/C=C/C(=O)O)cc(S(=O)(=O)Nc2ccccc2C(=O)NCCc2ccccc2)c1OC`, for which the activation was -0.11% (inactive).
For `CC(NC(=S)Nc1ccc(S(N)(=O)=O)cc1)c1ccc2c(c1)OCO2` (stereo unspecified) the value was 0.36% (inactive); for `COc1ccc(S(=O)(=O)NNC(=O)Nc2ccc(C)cc2)c(OC)c1`, 0.08% (inactive); for `Nc1ccc2nc3c(=O)[nH]c(=S)[nH]c3nc2c1`, 21.2% (active).
Consider `CC(=O)c1ccc(NC(=O)CSC(=S)N2CCCC2)cc1`, for which the activation was 1.41% (inactive).
With `C[C@H](CO)N1C[C@H](C)[C@@H](CN(C)S(=O)(=O)c2ccc(Oc3ccccc3)cc2)OCc2cn(nn2)CCCC1=O`, the activation was 0.23% (inactive).
`CSc1nc(C)nc2c1c(=O)n(C)c(=O)n2C`: the activation was -0.23% (inactive).
As for `CCN(CC)c1ccc2oc(=O)c(C)nc2c1`, the figure is 28.8% (active).
As for `C[C@@H](O)c1nc2ccccc2n1N`, the figure is 6.47% (inactive).

Values taken from PubChem BioAssay AID602248 (The Scripps Research Institute Molecular Screening Center, 2012).
